# Screening results: PubChem, National Center for Advancing Translational Sciences (NCATS)
# TDP1 cell CPT = growth inhibition of DT40 Tdp1-/-;hTDP1 cells with camptothecin (screen for TDP1 inhibitors). chicken DT40 Tdp1-/-;hTDP1 cells + 20 nM CPT, ATP luminescence, 48 h. Potency, µM (series often up to 46.2 µM), for the others: top-dose activity change, negative = growth inhibition, actives largely listed as inhibitors. 12% of 420,000 active. AID 686979; note: potency is the fitted concentration of half-maximal effect; % is set by controls: 0 for no effect and ±100 for the full control effect; nearly all actives have a fitted effect of over 55% in size
#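 Chicken DT40 Tdp1-/- cells stably complemented with human TDP1 were seeded at 400 cells/well in medium containing 20 nM camptothecin, exposed to pin-transferred compounds, and grown at 37 °C for at least 48 hr. Viability was read as ATP luminescence.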
# IL-1B inflam inh = blocks inflammasome-driven IL-1 beta release; THP-1 LPS/ATP IL-1B secretion, AlphaLISA, 16 h; hits give low values; AID 743279; 4.7% of 360,000 active; activity change, % at 57.5 µM; in the data active = activity change below about -50%; inconclusive = mostly about -30% to -49%; note: % is set by controls: 0 for no effect and ±100 for the full control effect
#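 THP-1 cells pretreated 1 hr with compounds (up to 57.5 uM final), then stimulated with LPS (250 ng/mL final) plus ATP (1.25 mM final); secreted IL-1B measured by AlphaLISA after 16 hr, decreased signal indicating inhibition.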
# DT40 TDP1 no CPT = qHTS for Inhibitors of human tyrosyl-DNA phosphodiesterase 1 (TDP1): qHTS in cells in absence of CPT | AID 686978, 2013 | DT40 Tdp1-/- hTDP1 cells, no CPT, ATP luminescence, 48 h | 15% of 420,000 active | Potency, µM (highest dose often 46.2 µM), without a hit: at the highest dose activity change, negative = growth inhibition, most hits filed as inhibitors; note: potency is the fitted concentration of half-maximal effect; % is set by controls: 0 for no effect and ±100 for the full control effect; nearly all actives have a fitted effect of over 55% in size
#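 A cellular qHTS used chicken DT40 cells lacking endogenous Tdp1 but carrying stably transfected human TDP1. Compounds were applied without camptothecin, and cell growth kinetics were judged by ATP-dependent luminescence after ≥48 hr.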
# TGFb inhibitor = TGF-b pathway inhibition. AID 588855. Potency, µM (highest dose often 46.1 µM), without a hit: at the highest dose activity, negative = inhibition, hits mostly inhibitors. HepG2 CAGA-GFP TGF-b/SMAD3 reporter, GFP fluorescence, 18 h; TGF-beta stimulated, 500 pg/mL final. 1.2% of 410,000 active; note: potency is the fitted concentration of half-maximal effect; % is set by controls: 0 for no effect and ±100 for the full control effect; nearly all actives have a fitted effect of over 65% in size
#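 HEPG2 CAGA-GFP reporter cells (1000/well, DMEM with 1% FBS) received compounds, then recombinant TGF-beta at 500 pg/mL final for 18 hours at 37 degrees C. Per-cell GFP summed per well was normalised to unstimulated and stimulated DMSO controls before curve fitting.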
# ASM inhibitor = human S-ASM enzyme inhibition. 0.006% of 340,000 active. placental ASM, HMU-PC fluorogenic substrate, 60 min. Potency, µM (series often up to 57.5 µM), inactives show top-dose activity change, negative = inhibition, usual class: inhibitors; note: potency is the fitted concentration of half-maximal effect
# Target sequence (P17405 47-631 limits assumed): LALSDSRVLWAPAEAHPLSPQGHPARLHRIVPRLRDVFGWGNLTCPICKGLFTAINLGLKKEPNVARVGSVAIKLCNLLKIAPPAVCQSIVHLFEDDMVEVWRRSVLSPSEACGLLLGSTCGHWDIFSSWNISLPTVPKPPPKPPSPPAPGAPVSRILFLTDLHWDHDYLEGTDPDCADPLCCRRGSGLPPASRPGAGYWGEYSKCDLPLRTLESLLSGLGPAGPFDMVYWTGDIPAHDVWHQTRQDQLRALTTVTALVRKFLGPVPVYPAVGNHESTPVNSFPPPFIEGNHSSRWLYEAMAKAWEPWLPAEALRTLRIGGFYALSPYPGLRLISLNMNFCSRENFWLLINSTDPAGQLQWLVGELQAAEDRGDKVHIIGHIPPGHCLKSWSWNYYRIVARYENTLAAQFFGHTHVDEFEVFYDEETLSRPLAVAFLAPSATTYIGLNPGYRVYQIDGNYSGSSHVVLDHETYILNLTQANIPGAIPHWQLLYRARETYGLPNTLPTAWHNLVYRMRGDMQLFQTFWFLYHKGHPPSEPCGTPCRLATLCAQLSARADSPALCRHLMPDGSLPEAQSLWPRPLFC
#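 Fluorescence read-out (Ex 386 nm, Em 447 nm) after stopping the reaction at pH 10. Enzyme: ASM from human placenta; substrate HMU-PC0, 9 uM final; 60 min, 37 °C. Compound preincubation 10 min, ambient temperature.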
# HepG2 tox = kills HepG2 cells in TGF-b inhibitor counter-screen; HepG2 CAGA-GFP viability, ATP luminescence, 18 h; 0.76% of 410,000 active; Potency, µM (top dose mostly 46.1 µM), for the others: top-dose activity change, negative = cytotoxicity, hits mostly cytotoxic; note: potency is the fitted concentration of half-maximal effect
#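 HepG2 CAGA-GFP cells (1000/well, DMEM with 1% FBS) received compound, then TGF-beta at 500 pg/mL final, and were incubated 18 hours at 37 degrees C. Viability was read by CellTiter-Glo luminescence. Media-only wells were set as complete cell-killing and DMSO as no toxicity.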
# * = called active by the depositor; i = inactive; ? = inconclusive; . = no result shown. This is a sample that favours compounds with a hit; in the whole collection about 19% have one here. Unless noted, calls come from the whole dose curve; as a rule, active = well fitted curve in the direction sought with a large enough effect; inconclusive = small, poorly fitted or top-dose-only effect, or another doubt; inactive = no such curve, though single readings can be large; an effect the other way counts as inactive or inconclusive.
SMILES,TDP1 cell CPT,IL-1B inflam inh,DT40 TDP1 no CPT,TGFb inhibitor,ASM inhibitor,HepG2 tox
O=C(NC1CC(=O)N(c2ccccc2)C1)C1CCCC1 (configuration not stated),16%,.,-14%,-1%,.,4%
Cc1cc(Cl)ccc1OCCCC(=O)N1CCN(S(=O)(=O)c2ccccc2)CC1,?,-87*,?,-22%,-10%,-37%
O=C(COc1ccc(F)cc1Br)N1CCN(c2ncccn2)CC1,-25%,-7,?,1%,5%,-1%
Cc1[nH][nH]c(=O)c1C(c1ccc(O)c(Br)c1)c1c(C)[nH][nH]c1=O,-27%,-73*,?,-4%,2%,-14%
Oc1ccc(N=C/C=C/c2cccc(Br)c2)cc1-c1nc2ccccc2s1,12µM*,-15,21µM*,-6%,7%,-20%
OCCC1CN(Cc2cnc(N3CCOCC3)s2)CCN1C1CCCC1 (configuration not stated),1%,-12,7%,-2%,-1%,15%
CN(C(=O)c1ccc(NC(=O)Cc2ccc(NC(=O)C3CCN(C(=O)C4CC4)CC3)cc2)cc1)C1CCCC1,-26%,-11,-20%,1%,15%,-11%
Cc1ccccc1NC(=O)c1cccc(OCc2c(C)noc2C)c1,-18%,?,-18%,?,2%,-3%
CN=C(c1ccco1)n1c(=S)nc(-c2ccco2)n(C)c1=S,?,22,?,4%,-1%,1%
Cc1cc(NC(=O)COC(=O)CCn2c(C)csc2=O)c([N+](=O)[O-])cc1C,-7%,-16,-3%,2%,.,-55%
COC(=O)c1cc(CSc2nc3ccccc3[nH]2)oc1C,15µM*,29,23µM*,-37%,4%,-6%
O=C(CN(Cc1ccccc1Cl)C(=O)CCC(=O)Nc1nccs1)NCC1CCCO1 (configuration not stated),-4%,16,-15%,-4%,1%,-3%
Cc1ccc(OCC(=O)Nc2cc(S(=O)(=O)N3CCCCC3)ccc2N2CCN(C)CC2)c(C)c1,15µM*,?,9.2µM*,-9%,2%,-29%
CC(=O)Nc1ccc(N=c2cc([N+](=O)[O-])cc(Cl)n2O)cc1,?,-53*,15µM*,?,-3%,-50%
COc1cccc(CN(C)C(=O)c2cc(-c3ccc(OC)c(OC)c3)nc3ccccc23)c1,15µM*,-22,?,0%,88%,-56%
O=C1[C@H](Cc2ccccc2)NCC=CC[C@@H](c2ccc(Cl)cc2)N1Cc1ccc(Cl)cc1,?,-60*,?,?,-25%,-91%
O=S(=O)(NCCc1csc(-c2ccc(F)cc2)n1)c1ccc(F)cc1F,16µM*,.,21µM*,?,.,-28%
O=S(=O)(Nc1ccc(-c2ccc(N3CCCC3)nn2)cc1)c1cccc(C(F)(F)F)c1,?,.,?,?,.,-17%
O=C(Cn1ccc(NC(=O)OCc2ccccc2)nc1=O)NCCCN1CCCC1=O,-8%,1,-4%,-2%,-4%,13%
CCOC(=O)N1CCc2c(sc3c2c(=O)n(Cc2ccccc2)c(=O)n3Cc2ccc(C)cc2)C1,?,1,?,-1%,-7%,-7%
CCOC(=O)c1ccc(NC(=S)NCCc2ccccc2)cc1,?,67,21µM*,?,-8%,-13%
COc1ccc(C(=O)N=C2SC3CS(=O)(=O)CC3N2Cc2ccc(F)cc2)cc1 (configuration not stated),-19%,-26,-13%,0%,-2%,3%
COc1ccc(CCN(C(=S)Nc2ccccc2)C2CC(=O)N(c3ccccc3)C2=O)cc1 (configuration not stated),?,19,?,-10%,-5%,-38%
O=C(NC1CC1)c1ccc(Cn2c(SCc3cccc(F)c3)nc3cccnc32)cc1,?,.,8.2µM*,?,.,-24%
Cc1noc(C)c1COc1ccc(C(=O)N2CCN(S(=O)(=O)c3ccc(F)cc3)CC2)cc1,?,4,0%,-10%,-3%,-3%
SMILES,TDP1 cell CPT,IL-1B inflam inh,DT40 TDP1 no CPT,TGFb inhibitor,ASM inhibitor,HepG2 tox
O=C1OC(COCC#Cc2ccccc2)CN1c1ccccc1 (configuration not stated),?,2,?,-4%,.,-11%
C/C(=N\NC(=O)c1ccc(Cl)cc1)c1cccc(NC(=O)c2cccnc2)c1,?,-66*,?,-8%,-3%,-23%
Cc1cc(C(=O)CCC(=O)N(C)CC(=O)Nc2c(Cl)cccc2Cl)c(C)s1,-24%,13,12µM*,-14%,0%,0%
COc1ccc(C2(C)CC(=O)NC2=O)cc1 (configuration not stated),-11%,6,23%,0%,2%,-11%
O=S(=O)(NCc1ccc(F)cc1)c1ccc2[nH]c3c(c2c1)CCCCC3,?,.,?,?,.,-62%
CC1(c2nnc(-c3ccncc3)o2)CC(c2ccc(Cl)cc2)=NO1 (configuration not stated),21µM*,-10,21µM*,-9%,-4%,-23%
Cc1ccc(S(=O)(=O)N(C)c2ccc(C(=O)N3CCCCC3)cc2)cc1,9.2µM*,20,?,?,1%,-3%
C/C(=N\NS(=O)(=O)c1ccccc1)c1cc(Cl)cc(Cl)c1O,-26%,-15,?,?,-3%,-30%
COC(=O)c1ccccc1N(Cc1ccccc1)S(C)(=O)=O,-22%,0,-5%,-14%,-2%,3%
CC(C)Oc1cccc(C(=O)C2CCCN(Cc3cccn3-c3ccccn3)C2)c1 (configuration not stated),?,-92*,?,?,-3%,-29%
N#CC1=C(N)OC2=C(CC/C2=C\c2ccccc2)C1c1ccccc1 (configuration not stated),13µM*,-22,10µM*,66%,i,-1%
CC1CCCCC1NC(=O)CCCn1c(=S)[nH]c2ccccc2c1=O (configuration not stated),-18%,11,-21%,-9%,10%,-11%
COc1ccc2oc(C(=O)CCC(=O)O)c(N)c2c1,-22%,9,30%,-2%,21%,3%
COc1ccccc1N1CCN(C(=O)C2CCCCN2S(=O)(=O)c2ccc(C)cc2)CC1 (configuration not stated),18µM*,-4,?,-25%,3%,-33%
Cc1cccc(C(=O)NCC(=O)N2CCC2)c1,-17%,-7,21%,4%,-1%,-21%
Cc1ccc(S(=O)(=O)N2C[C@@H]3[C@H]4CC[C@H](C4)[C@@H]3[C@@H](C)[C@@H]2C2CCCCC2=O)cc1 (some centres not stated),?,-22,?,-25%,-3%,-18%
CCCn1c(CN2CCN(C(=O)OCC)CC2)nc2cc(NC(=O)C(C)C)ccc21,21µM*,0,12µM*,-5%,-1%,-11%
COc1ccccc1-c1nc2c(c(SCC(=O)Nc3ccc(C)c(C)c3)n1)Cc1c(CO)cnc(C)c1O2,16µM*,.,9.2µM*,-18%,.,-20%
CSc1ccc(CN2CCC(C)(Oc3ccc(-n4ccnc4)cc3)C2)cc1 (configuration not stated),18µM*,?,18µM*,-10%,.,-37%
